Experimental data reported in the supplement of paper PMC8728848.
This excerpt belongs to a sample that is enriched for the strongest signals.

Columns and labels:
Assay in all cases: glycan array binding signal (z-score within array); higher = stronger binding
Conditions in all cases: glycan notation: IUPAC condensed, linker removed
[1] = target: Neu5Ac(a2-3)Gal(b1-3)]Neu5Ac(a2-3)Gal(b1-4)]GlcNAc
Method in brief: (§1)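 Columns mapping to the same glycan were averaged after glycan names were converted to IUPAC-condensed notation. The data come from 3228 arrays in the Consortium for Functional Glycomics database, limited to those with an available protein sequence. Binding is reported as a within-array Z-score averaged across arrays of one protein sequence and across linkers.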

Neu5Ac(a2-3)Gal(b1-4)Glc = target: Neu5Ac(a2-3)Gal(b1-4)Glc
Method in brief: as §1

[2] = target: Neu5Ac(a2-3)Gal(b1-4)GlcNAc(b1-3)Gal(b1-4)GlcNAc(b1-3)[Neu5Ac(a2-3)Gal(b1-4)GlcNAc(b1-3)Gal(b1-4)GlcNAc(b1-6)]GalNAc
Method in brief: as §1

[3] = target: Neu5Ac(a2-3)Gal(b1-4)GlcNAc6S
Method in brief: as §1

[4] = target: Neu5Ac(a2-3)Gal(b1-4)[Fuc(a1-3)]GlcNAc
Method in brief: as §1

[5] = target: Neu5Ac(a2-3)Gal(b1-4)[Fuc(a1-3)]GlcNAc(b1-2)Man
Method in brief: as §1

[6] = target: Neu5Ac(a2-3)Gal(b1-4)[Fuc(a1-3)]GlcNAc6S
Method in brief: as §1

[7] = target: Neu5Ac(a2-6)Gal(b1-4)GlcNAc(b1-3)Gal(b1-4)GlcNAc(b1-3)Gal(b1-4)GlcNAc(b1-2)Man(a1-3)[Neu5Ac(a2-6)Gal(b1-4)GlcNAc(b1-3)Gal(b1-4)GlcNAc(b1-3)Gal(b1-4)GlcNAc(b1-2)Man(a1-6)]GalNAc
Method in brief: as §1

[8] = target: Neu5Ac(a2-6)Gal(b1-4)GlcNAc6S
Method in brief: as §1

[9] = target: Neu5Ac(a2-8)Neu5Ac(a2-3)Gal(b1-4)GlcNAc
Method in brief: as §1

[10] = target: Neu5Ac(a2-8)Neu5Ac(a2-3)[Gal(b1-3)GalNAc(b1-4)]Gal(b1-4)Glc
Method in brief: as §1

[11] = target: Neu5Gc(a2-3)Gal(b1-3)GlcNAc
Method in brief: as §1

[12] = target: Neu5Gc(a2-3)Gal(b1-4)[Fuc(a1-3)]GlcNAc
Method in brief: as §1

[13] = target: Neu5Gc(a2-8)Neu5Gc(a2-3)Gal(b1-4)GlcNAc(b1-3)Gal(b1-4)GlcNAc
Method in brief: as §1

B1: Siglec-9 (Homo sapiens), Q9Y336 (protein)
chain: MLLLLLPLLWGRERAEGQTSKLLTMQSSVTVQEGLCVHVPCSFSYPSHGWIYPGPVVHGYWFREGANTDQDAPVATNNPARAVWEETRDRFHLLGDPHTKNCTLSIRDARRSDAGRYFFRMEKGSIKWNYKHHRLSVNVTALTHRPNILIPGTLESGCPQNLTCSVPWACEQGTPPMISWIGTSVSPLDPSTTRSSVLTLIPQPQDHGTSLTCQVTFPGASVTTNKTVHLNVSYPPQNLTMTVFQGDGTVSTVLGNGSSLSLPEGQSLRLVCAVDAVDSNPPARLSLSWRGLTLCPSQPSNPGVLELPWVHLRDAAEFTCRAQNPLGSQQVYLNVSLQSKATSGVTQGVVGGAGATALVFLSFCVIFVVVRSCRKKSARPAAGVGDTGIEDANAVRGSASQGPLTEPWAEDSPPDQPPPASARSSVGEGELQYASLSFQMVKPWDSRGQEATDTEYSEIKIHR
[1]
  glycan array binding signal (z-score): 1.76
Neu5Ac(a2-3)Gal(b1-4)Glc
  glycan array binding signal (z-score): 1.09
[2]
  glycan array binding signal (z-score): -0.187
[3]
  glycan array binding signal (z-score): 2.21
[4]
  glycan array binding signal (z-score): 1.14
[5]
  glycan array binding signal (z-score): 14.8
[6]
  glycan array binding signal (z-score): 16.8
[7]
  glycan array binding signal (z-score): 0.878
[8]
  glycan array binding signal (z-score): 1.58
[9]
  glycan array binding signal (z-score): -0.259
[10]
  glycan array binding signal (z-score): -0.214
[11]
  glycan array binding signal (z-score): -0.028
[12]
  glycan array binding signal (z-score): 0.005
[13]
  glycan array binding signal (z-score): -0.178
